# From PubChem BioAssay (NCI)
# This is part of a sample that, as a whole, favours compounds with a hit. Of some 83,000 tested, about 20% had one in any assay.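 Plates (96-well) were seeded with cells, treated with compound at one concentration, and incubated for 48 hours before percent growth was determined.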 Values without a mark were called inactive. The source made the active and inactive calls. How the source made its calls: active means growth percent below 10; inactive means the rest.
# Key:
# Assay in all cases: NCI-60 one-dose screen, 48 h (100 = growth as untreated, 0 = no growth, -100 = all killed)
# NCI-H23 lung = settings: 10 µM unless noted
# NCI-H226 lung = settings: 10 µM unless noted
# NCI-H322M lung = settings: 10 µM unless noted
# HOP-62 NSCLC = settings: 10 µM unless noted
# NCI-H460 lung = settings: 10 µM unless noted
# HOP-92 NSCLC = settings: 10 µM unless noted
# NCI-H522 lung = settings: 10 µM unless noted
# A549/ATCC NSCLC = settings: 10 µM unless noted
# 786-0 renal = settings: 10 µM unless noted
# COLO 205 colon = settings: 10 µM unless noted
# DU-145 prostate = settings: 10 µM unless noted
# K-562 leukemia = settings: 10 µM unless noted
# MALME-3M melanoma = settings: 10 µM unless noted
# MDA-MB-231 breast = settings: 10 µM unless noted
# RXF 393 renal = settings: 10 µM unless noted
# SF-268 CNS = settings: 10 µM unless noted
# SF-295 CNS = settings: 10 µM unless noted
# SF-539 CNS = settings: 10 µM unless noted
# UACC-257 melanoma = settings: 10 µM
# M14 melanoma = settings: 10 µM unless noted
Compound,growth (NCI-H23 lung),growth (NCI-H226 lung),growth (NCI-H322M lung),growth (HOP-62 NSCLC),growth (NCI-H460 lung),growth (HOP-92 NSCLC),growth (NCI-H522 lung),growth (A549/ATCC NSCLC),growth (786-0 renal),growth (COLO 205 colon),growth (DU-145 prostate),growth (K-562 leukemia),growth (MALME-3M melanoma),growth (MDA-MB-231 breast),growth (RXF 393 renal),growth (SF-268 CNS) [%],growth (SF-295 CNS),growth (SF-539 CNS),growth (UACC-257 melanoma),growth (M14 melanoma)
COc1cc(-c2nc(SCc3ccc(C)cc3)[nH]c(=O)c2C#N)ccc1OCc1ccccc1,106%,96.2%,104%,104%,104%,113%,95.6%,102%,103%,119%,106%,87.9%,94.5%,104%,108%,97.6,106%,101%,96.9%,105%
Oc1ccc(CSc2nnc(-c3cnccn3)o2)c2cccnc12,12.1%,23.6%,31.6%,20.9%,2.29% (active),-9.09% (active),7.24% (active),20.9%,24.5%,85.4%,26.1%,10.2%,-6.87% (active),31%,20.6%,22.9,-7.6% (active),18.6%,6.92% (active),28.6%
COc1cc(NC2=C(Cl)C(=O)c3nc(C)ccc3C2=O)cc(OC)c1,-55.6% (active),68.6%,89.8%,0.846% (active),2.02% (active),-12.2% (active),-80.6% (active),42.4%,-59.5% (active),-80.5% (active),-93% (active),4.73% (active),-89.4% (active),-28.6% (active),-97.2% (active),37,51.6%,-30.9% (active),-92% (active),-96% (active)
COC(=O)Nc1ccc(-c2nc(-c3cccc(O)c3)c(-c3ccnc(Br)c3)[nH]2)cc1,67.2%,63.8%,68.4%,64.7%,26.8%,51.5%,56%,62.2%,34.6%,95.4%,62.1%,27.9%,54.1%,56.6%,-4.89% (active),72.6,27.8%,52.6%,58.5%,48.9%
CCN(CC)CCCC(C)NCC(=O)NC(c1ccc2c(c1)OCO2)c1cc(Cl)c2cccnc2c1O (stereo not given),41.7%,41.2%,35.2%,21.6%,8.77% (active),35.9%,37.4%,24.1%,7.03% (active),17.6%,44.2%,10.6%,5.27% (active),35.5%,67.5%,22.7,-53.3% (active),6.63% (active),76.6%,-9.39% (active)
COc1ccccc1/C=C/C(=O)c1nnn(-c2ccc(C(=O)O)cc2)c1C,87.6%,94.7%,92.1%,110%,96.1%,101%,82.4%,90.3%,93.2%,110%,80.4%,73.7%,86.8%,98.7%,86.6%,87.5,100%,91.4%,81.5%,77.8%
CC1=C2C(=C[C@@](C)(COS(N)(=O)=O)[C@@H]2O)C(=O)[C@](C)(O)C12CC2,23.6%,85.8%,74.4%,45.7%,7.04% (active),43.8%,70.5%,21.2%,79.4%,47.7%,15.3%,97.2%,88.3%,83%,-30.2% (active),32.2,20.5%,64.9%,89.3%,76.7%
O=C(Nc1cc(Cl)cc(Cl)c1)Nc1nc2ccc([N+](=O)[O-])cc2s1,-37.7% (active),-9.83% (active),9.2% (active),-4.21% (active),1.08% (active),-6.65% (active),1.99% (active),9.1% (active),11%,-49.2% (active),16.9%,3.25% (active),-8.59% (active),-0.651% (active),-25% (active),15.4,-57.2% (active),3.86% (active),-14.5% (active),-9.81% (active)
